# About 2,000 (36%) of roughly 5,500 compounds were called active. Roughly 18% stayed inconclusive and do not appear here. This is one part of the list. Unmarked numbers belong to inactive results. Cut-off read from the data, not from the text of the source: active = normalized growth mostly below about 0.91 (no sharp cut-off); inconclusive = no clear call, values can overlap the other calls; inactive = mostly above about 0.92.
# Test: chemical genetic growth profiling, strain panel (AID 1159580);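 note: tested at 20 µM; growth read once vehicle control cultures reached saturation at 30 °C; 1 = growth at the plate median or of vehicle wells; lower values mean less growth of the strain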
# Conditions: S. cerevisiae deletion strains, growth OD
# [1] = locus YAR019C, strain CDC15, stronger effect = lower value
# [2] = locus YBL105C, strain PKC1, stronger effect = lower value
# [3] = locus YBR135W, strain CKS1, stronger effect = lower value
# [4] = locus YBR136W, strain MEC1, stronger effect = lower value
# [5] = locus YBR160W, strain CDC28, stronger effect = lower value
# [6] = locus YDL017W, strain CDC7, stronger effect = lower value
# [7] = locus YDL028C, strain MPS1, stronger effect = lower value
# [8] = locus YDL101C, strain DUN1, stronger effect = lower value
# [9] = locus YDL108W, strain KIN28, stronger effect = lower value
# [10] = locus YDL132W, strain cdc53, stronger effect = lower value
# [11] = locus YDL214C, strain PRR2, stronger effect = lower value
# [12] = locus YDR052C, strain DBF4, stronger effect = lower value
# [13] = locus YDR054C, strain cdc34, stronger effect = lower value
# [14] = locus YDR226W, strain ADK1, stronger effect = lower value
# [15] = locus YDR477W, strain SNF1, stronger effect = lower value
# [16] = locus YER123W, strain YCK3, stronger effect = lower value
# [17] = locus YER133W, strain GLC7, stronger effect = lower value
# [18] = locus YFL009W, strain cdc4, stronger effect = lower value
# [19] = locus YFL029C, strain CAK1, stronger effect = lower value
# [20] = locus YFR003C, strain YPI1, stronger effect = lower value
# [21] = locus YFR019W, strain FAB1, stronger effect = lower value
# [22] = locus YFR028C, strain CDC14, stronger effect = lower value
# [23] = locus YGR040W, strain KSS1, stronger effect = lower value
# [24] = locus YGR052W, strain FMP48, stronger effect = lower value
# [25] = locus YGR092W, strain DBF2, stronger effect = lower value
# [26] = locus YHR030C, strain SLT2, stronger effect = lower value
# [27] = locus YHR079C, strain IRE1, stronger effect = lower value
# [28] = locus YHR082C, strain KSP1, stronger effect = lower value
# [29] = locus YHR205W, strain SCH9, stronger effect = lower value
# [30] = locus YIL147C, strain SLN1, stronger effect = lower value
# [31] = locus YJL095W, strain BCK1, stronger effect = lower value
# [32] = locus YJL128C, strain PBS2, stronger effect = lower value
# [33] = locus YJL157C, strain FAR1, stronger effect = lower value
# [34] = locus YJR016C, strain ILV3, stronger effect = lower value
# [35] = locus YJR066W, strain TOR1 (second series), stronger effect = lower value
# [36] = locus YJR066W, strain TOR1, stronger effect = lower value
# [37] = locus YKL048C, strain ELM1, stronger effect = lower value
# [38] = locus YKL067W, strain YNK1, stronger effect = lower value
# [39] = locus YKL101W, strain HSL1, stronger effect = lower value
# [40] = locus YKL193C, strain SDS22, stronger effect = lower value
# [41] = locus YKL203C, strain TOR2, stronger effect = lower value
# [42] = locus YLR113W, strain HOG1, stronger effect = lower value
# [43] = locus YLR133W, strain CKI1, stronger effect = lower value
# [44] = locus YLR403W, strain SFP1, stronger effect = lower value
# [45] = locus YML070W, strain DAK1, stronger effect = lower value
# [46] = locus YMR001C, strain CDC5, stronger effect = lower value
# [47] = locus YMR205C, strain PFK2 (second series), stronger effect = lower value
# [48] = locus YMR277W, strain FCP1, stronger effect = lower value
# [49] = locus YNL006W, strain LST8, stronger effect = lower value
# [50] = locus YNL020C, strain ARK1, stronger effect = lower value
# [51] = locus YNL161W, strain CBK1, stronger effect = lower value
# [52] = locus YNL183C, strain NPR1, stronger effect = lower value
# [53] = locus YNL207W, strain RIO2, stronger effect = lower value
# [54] = locus YNL222W, strain SSU72, stronger effect = lower value
# [55] = locus YNL307C, strain MCK1 (second series), stronger effect = lower value
# [56] = locus YOL078W, strain AVO1, stronger effect = lower value
# [57] = locus YOL136C, strain PFK27, stronger effect = lower value
# [58] = locus YOR061W, strain CKA2, stronger effect = lower value
# [59] = locus YOR119C, strain RIO1, stronger effect = lower value
# [60] = locus YOR231W, strain MKK1, stronger effect = lower value
# [61] = locus YOR329C, strain SCD5, stronger effect = lower value
# [62] = locus YPL031C, strain PHO85, stronger effect = lower value
# [63] = locus YPL153C, strain RAD53, stronger effect = lower value
# [64] = locus YPL204W, strain HRR25, stronger effect = lower value
# [65] = locus YPL209C, strain IPL1, stronger effect = lower value
# [66] = locus YPL256C, strain CLN2, stronger effect = lower value
# [67] = locus YPR025C, strain CCL1, stronger effect = lower value
# [68] = locus YPR106W, strain ISR1, stronger effect = lower value
# [69] = locus YPR111W, strain DBF20, stronger effect = lower value
# [70] = strain NNK1, stronger effect = lower value
# [71] = strain TSCII, stronger effect = lower value
compound,measurement,setting,value
CS(=NC(=O)c1cccc(Cl)c1)c1ccc(OC(=O)c2ccc(Cl)cc2)cc1 (stereo not given),normalized growth,[1],0.969
same,normalized growth,[2],0.966
same,normalized growth,[3],0.97
same,normalized growth,[4],0.966
same,normalized growth,[5],0.967
same,normalized growth,[6],0.968
same,normalized growth,[7],0.964
same,normalized growth,[8],0.972
same,normalized growth,[9],0.964
same,normalized growth,[10],0.958
same,normalized growth,[11],0.958
same,normalized growth,[12],0.954
same,normalized growth,[13],0.967
same,normalized growth,[14],0.966
same,normalized growth,[15],0.972
same,normalized growth,[16],0.924
same,normalized growth,[17],0.95
same,normalized growth,[18],0.966
same,normalized growth,[19],0.966
same,normalized growth,[20],0.968
same,normalized growth,[21],0.943
same,normalized growth,[22],0.966
same,normalized growth,[23],0.96
same,normalized growth,[24],0.98
same,normalized growth,[25],0.981
same,normalized growth,[26],1.08
same,normalized growth,[27],1.1
same,normalized growth,[28],1.06
same,normalized growth,[29],1
same,normalized growth,[30],0.958
same,normalized growth,[31],0.946
same,normalized growth,[32],0.944
same,normalized growth,[33],0.949
same,normalized growth,[34],0.969
same,normalized growth,[35],0.983
same,normalized growth,[36],1.05
same,normalized growth,[37],0.945
same,normalized growth,[38],0.949
same,normalized growth,[39],0.935
same,normalized growth,[40],0.964
same,normalized growth,[41],1.02
same,normalized growth,[42],0.876
same,normalized growth,[43],0.952
same,normalized growth,[44],1
same,normalized growth,[45],0.94
same,normalized growth,[46],0.964
same,normalized growth,[47],0.934
same,normalized growth,[48],0.968
same,normalized growth,[49],0.979
same,normalized growth,[50],0.949
same,normalized growth,[51],0.971
same,normalized growth,[52],1.01
same,normalized growth,[53],0.964
same,normalized growth,[54],0.97
same,normalized growth,[55],0.982
same,normalized growth,[56],0.959
same,normalized growth,[57],0.936
same,normalized growth,[58],0.926
same,normalized growth,[59],1.01
same,normalized growth,[60],0.909
same,normalized growth,[61],0.969
same,normalized growth,[62],0.941
same,normalized growth,[63],0.968
same,normalized growth,[64],0.952
same,normalized growth,[65],0.974
same,normalized growth,[66],1.06
same,normalized growth,[67],0.968
same,normalized growth,[68],0.974
same,normalized growth,[69],0.975
same,normalized growth,[70],0.972
same,normalized growth,[71],0.965
CC(C)(C)CN/C(C#N)=C(/C#N)NCc1cccc(Cl)c1,normalized growth,[1],0.993
same,normalized growth,[2],0.991
same,normalized growth,[3],0.98
same,normalized growth,[4],0.991
same,normalized growth,[5],0.991
same,normalized growth,[6],0.994
same,normalized growth,[7],0.993
same,normalized growth,[8],0.982
same,normalized growth,[9],0.997
same,normalized growth,[10],0.987
same,normalized growth,[11],0.991
same,normalized growth,[12],0.996
same,normalized growth,[13],0.991
same,normalized growth,[14],0.973
same,normalized growth,[15],0.988
same,normalized growth,[16],0.947
same,normalized growth,[17],0.988
same,normalized growth,[18],0.988
same,normalized growth,[19],0.992
same,normalized growth,[20],0.991
same,normalized growth,[21],0.99
same,normalized growth,[22],0.983
same,normalized growth,[23],0.966
same,normalized growth,[24],0.947
same,normalized growth,[25],0.871
same,normalized growth,[26],0.977
same,normalized growth,[27],0.995
same,normalized growth,[28],1.01
same,normalized growth,[29],0.896
same,normalized growth,[30],1
same,normalized growth,[31],0.883
same,normalized growth,[32],0.95
same,normalized growth,[33],0.982
same,normalized growth,[34],0.987
same,normalized growth,[35],0.97
same,normalized growth,[36],1
same,normalized growth,[37],0.986
same,normalized growth,[38],0.977
same,normalized growth,[39],0.954
same,normalized growth,[40],0.984
same,normalized growth,[41],1.04
same,normalized growth,[42],0.915
same,normalized growth,[43],0.974
same,normalized growth,[44],0.941
same,normalized growth,[45],0.965
same,normalized growth,[46],0.995
same,normalized growth,[47],0.973
same,normalized growth,[48],0.992
same,normalized growth,[49],0.978
same,normalized growth,[50],0.974
same,normalized growth,[51],0.984
same,normalized growth,[52],0.945
same,normalized growth,[53],0.98
same,normalized growth,[54],0.984
same,normalized growth,[55],0.877
same,normalized growth,[56],0.981
same,normalized growth,[57],0.955
same,normalized growth,[58],1
same,normalized growth,[59],1.04
same,normalized growth,[60],0.931
same,normalized growth,[61],0.99
same,normalized growth,[62],0.99
same,normalized growth,[63],0.988
same,normalized growth,[64],0.967
same,normalized growth,[65],0.982
same,normalized growth,[66],1.08
same,normalized growth,[67],0.986
same,normalized growth,[68],0.989
same,normalized growth,[69],0.964
same,normalized growth,[70],0.987
same,normalized growth,[71],0.985
CCOc1ccc(/C=C(\C#N)c2cccc(Cl)c2)cc1,normalized growth,"locus YAL013W, strain DEP1, stronger effect = lower value",0.992
same,normalized growth,"locus YBR229C, strain ROT2, stronger effect = lower value",0.995
same,normalized growth,"locus YCL061C, strain MRC1, stronger effect = lower value",1.01
same,normalized growth,[8],1.01
same,normalized growth,"locus YDL134C, strain PPH21, stronger effect = lower value",0.915 (active)
same,normalized growth,"locus YDR150W, strain NUM1, stronger effect = lower value",0.975
same,normalized growth,"locus YEL061C, strain CIN8, stronger effect = lower value",0.955
same,normalized growth,"locus YGR078C, strain PAC10, stronger effect = lower value",0.979
same,normalized growth,[26],0.694
same,normalized growth,"locus YHR087W, strain rtc3, stronger effect = lower value",0.97
same,normalized growth,"locus YJL187C, strain SWE1, stronger effect = lower value",1.01
same,normalized growth,"locus YJR043C, strain POL32, stronger effect = lower value",1
same,normalized growth,"locus YJR075W, strain HOC1, stronger effect = lower value",0.967
same,normalized growth,"locus YLR039C, strain RIC1, stronger effect = lower value",0.892
same,normalized growth,"locus YLR058C, strain SHM2 (second series), stronger effect = lower value",0.982
same,normalized growth,"locus YLR085C, strain ARP6, stronger effect = lower value",0.723 (active)
same,normalized growth,"locus YLR262C, strain YPT6, stronger effect = lower value",0.952
same,normalized growth,"locus YML094W, strain GIM5, stronger effect = lower value",0.927
same,normalized growth,"locus YMR219W, strain ESC1, stronger effect = lower value",0.99
same,normalized growth,"locus YMR263W, strain SAP30, stronger effect = lower value",0.987
same,normalized growth,"locus YMR307W, strain GAS1, stronger effect = lower value",0.645 (active)
same,normalized growth,"locus YNL153C, strain GIM3, stronger effect = lower value",1.01
same,normalized growth,"locus YNL298W, strain CLA4 (second series), stronger effect = lower value",0.936
same,normalized growth,"locus YNL322C, strain KRE1, stronger effect = lower value",0.975
same,normalized growth,"locus YNR030W, strain Alg12, stronger effect = lower value",0.928
same,normalized growth,"locus YPL055C, strain LGE1, stronger effect = lower value",0.95
same,normalized growth,"locus YPL241C, strain CIN2, stronger effect = lower value",0.933
same,normalized growth,"locus YPR135W, strain CTF4, stronger effect = lower value",0.987

# Reference: PubChem BioAssay AID1159580 (chemical genetic matrix, 2015)
